About 310 (2.8%) of roughly 11,000 compounds were called active. No stated cut-off is given here; in the data, active means activity change below about -85%; inactive means the rest. Shown is part of a subset that was picked to be rich in actives.

For the experiment, the system named is intestinal alkaline phosphatase [Mus musculus]. Nature of the experiment: activators of mouse IAP, confirmation, biochemical, luminescence, single concentration (AID 434970). To be noted: purified mouse IAP, CDP-Star luminescence, 30 min, at 10 µM; activation factor: measured here: IAP activation factor, stronger effect = higher value; activity change, negative = activation: stronger effect = lower value.
For `COc1ccc(C2CC(c3ccc(Cl)cc3)=NN2c2ccc(S(N)(=O)=O)cc2)cc1` (configuration not stated), the activation factor was determined as 1.6 and the activity change, negative = activation was -59.8% (inactive).
As for `O=C(Nc1ccccc1)Nc1csc2ccccc12`, the activation factor was determined as 2.08 and the activity change, negative = activation was -108% (active).
The corresponding values for `O=C(NCCCn1ccnc1)Nc1cccc(Cl)c1` are 1.23 and -23.4% (inactive).
For `COc1ccccc1C(=O)Nc1ccc(CN2CCCCC2)cc1`, in that order: 0.94 and 6% (inactive).
For `CC(C)(C)c1ccc(OCC(=O)NCc2ccco2)c(Br)c1`, in that order: 0.869 and 13.1% (inactive).
As for `Cn1cccc1C(=O)OCC(=O)Nc1ccc2c(c1)CCC2`, the activation factor came out at 1.05 and the activity change, negative = activation is -5.05% (inactive).
For `CC(=O)Nc1cccc(NC(=O)Nc2ccc(C(C)=O)cc2)c1`, in that order: 1.13 and -13.4% (inactive).
For `CCc1ccc(NC(=O)Nc2ccc3c(c2)N(C)C(=O)CS3)cc1`, in that order: 2.14 and -114% (active).
The corresponding values for `COc1ccc(CN(C(=O)c2ccco2)C2CC(C)N(C)CC2C)cc1` (configuration not stated) are 0.982 and 1.75% (inactive).
As to `Cc1ccc(CNC(=S)NC2CCC(C(C)(C)C)CC2)cc1` (configuration not stated), the activation factor amounted to 2 and the activity change, negative = activation is -99.9% (active).
For `O=C(c1cccs1)N1CCCC(c2ccccc2)C1` (configuration not stated), in that order: 0.929 and 7.1% (inactive).
As to `O=C(Nc1cccc(Cl)c1)NC1CCN(C2CCCCC2)C1` (configuration not stated), the activation factor is 1.85 and the activity change, negative = activation is -84.9% (inactive).
For `Cc1cc[n+](CCC(=O)O)c2ccccc12`, in that order: 0.901 and 9.85% (inactive).
For `Cc1ccc(C)c(CN2CCC(CNC(=O)Nc3ccc(F)c(Cl)c3)CC2)c1`, in that order: 1.98 and -97.9% (active).
The corresponding values for `CC(C)CNC(=O)c1ccccc1NC(=O)Nc1ccccc1` are 0.949 and 5.15% (inactive).
Take `COc1ccc(S(=O)(=O)Nc2cc(C(C)C)c(O)cc2C)cc1`: the activation factor came to 0.996 and the activity change, negative = activation was 0.45% (inactive).
The corresponding values for `Cc1nn(C)cc1CNC(=O)Nc1ccc(Cl)cc1` are 1.32 and -31.6% (inactive).
With `COc1cccc(NC(=O)NC2CCCCCCC2)c1`, the activation factor amounted to 2.67 and the activity change, negative = activation is -167% (active).
The corresponding values for `CN1CCN(C(=O)c2ccc3c(c2)OCCO3)CC1` are 0.959 and 4.15% (inactive).
As to `COc1ccc(C(=O)Nc2ccccc2C(=O)N/N=C/c2cccc3ccccc23)cc1`, the activation factor worked out at 1.02 and the activity change, negative = activation was -1.95% (inactive).
`CCOC(=O)c1ccc(NC(=O)Nc2ccc(F)cc2)cc1`: the activation factor turned out to be 1.67 and the activity change, negative = activation was -66.6% (inactive).
As for `COc1cccc(C(CC(=O)Nc2cccc3ccccc23)NC(=O)c2ccccc2)c1` (configuration not stated), the activation factor came out at 2.19 and the activity change, negative = activation is -119% (active).
For `C[C@@H]1CN([C@@H](C)CO)C(=O)Cc2cc(NC(=O)Nc3cccc4ccccc34)ccc2O[C@@H]1CN(C)S(C)(=O)=O`, in that order: 1.46 and -46.2% (inactive).
For `COc1ccc2cc(C[C@@H]3CC[C@@H](CO)O3)ccc2c1`, in that order: 1.04 and -4.15% (inactive).
For `COc1cc(NC(=O)CCN2CCN(Cc3ccccc3)CC2)cc(OC)c1`, in that order: 0.978 and 2.15% (inactive).
For the compound `Cc1ccc(SCCNC(=S)Nc2ccc(C)c(C)c2)cc1`, the activation factor amounted to 1.46 and the activity change, negative = activation was -45.9% (inactive).
Take `Cc1cccc(NC(=O)C2=C(O)c3ccccc3N(C)S2(=O)=O)c1`: the activation factor was 0.998 and the activity change, negative = activation was 0.2% (inactive).
The corresponding values for `O=C1CC(c2nc3ccccc3[nH]2)CN1c1ccccc1` (configuration not stated) are 0.951 and 4.9% (inactive).
The corresponding values for `S=C(NCC1COc2ccccc2O1)Nc1ccc(Br)cc1` (configuration not stated) are 1.68 and -68.1% (inactive).
Take `C[C@H](CO)N1C[C@H](C)[C@@H](CN(C)S(=O)(=O)c2ccc(F)cc2)Oc2ccc(NC(=O)Nc3ccccc3)cc2C1=O`: the activation factor is 1.91 and the activity change, negative = activation was -91.2% (inactive).
The corresponding values for `OC[C@@H]1[C@@H](c2ccc(Cl)cc2)C(c2ccc(F)cc2)=NN1c1ccccc1` are 1.79 and -79% (inactive).
For `Cc1cccc(C2=NN(c3ccc(Br)cc3)[C@@H](C(=O)N3CCOC3=O)[C@@H]2C)c1`, in that order: 0.974 and 2.65% (inactive).
As for `COc1ccc(C2C(C(=O)N3CCCC3)c3cc(OC)c(OC)cc3C(=O)N2C)cc1` (configuration not stated), the activation factor was found to be 0.989 and the activity change, negative = activation was 1.1% (inactive).
For `COc1ccc(S(=O)(=O)c2ccc(O)cc2)cc1`, in that order: 0.992 and 0.8% (inactive).
As to `Cc1ccc(S(=O)(=O)N(C)C[C@H]2Oc3c(NC(=O)Nc4cccc5ccccc45)cccc3C(=O)N([C@@H](C)CO)C[C@@H]2C)cc1`, the activation factor was determined as 3.14 and the activity change, negative = activation is -214% (active).
For `O=C(Nc1cccn(Cc2ccc(F)cc2)c1=O)NC1CCCCC1`, in that order: 0.962 and 3.75% (inactive).
The corresponding values for `CC(C)(C)c1ccc(NC(=O)NC2CCCc3ccccc32)cc1` (configuration not stated) are 3.53 and -253% (active).
The corresponding values for `CC(=O)NC1CC2CCCC(C1)N2CC(=O)Nc1ccccc1` (configuration not stated) are 1.09 and -9.05% (inactive).
For `CCOCCCNC(=O)C(C)NS(=O)(=O)c1ccc(C)cc1` (configuration not stated), the activation factor was 0.903 and the activity change, negative = activation is 9.65% (inactive).
For `O=C(N1CCOCC1)C1(c2ccccc2)CCCCC1`, in that order: 0.901 and 9.95% (inactive).
For `CCOC(=O)c1c(C)[nH]c(C(=O)COC(=O)C2CC(=O)N(Cc3ccccc3)C2)c1C` (configuration not stated), in that order: 0.964 and 3.55% (inactive).
As for `COc1ccc(C2CC(c3ccccc3)n3nnnc3N2)cc1` (configuration not stated), the activation factor came out at 1.15 and the activity change, negative = activation was -14.9% (inactive).
For `Cc1cc(C)c2nc(C(F)(F)F)nc(NCCCN3CCCC3=O)c2c1`, in that order: 0.947 and 5.35% (inactive).
Consider `COc1ccc(NC(=O)Nc2ccc3c(c2)C(=O)N([C@H](C)CO)C[C@H](C)[C@@H](CN(C)C(=O)Nc2ccccc2)O3)cc1`, for which the activation factor amounted to 1.59 and the activity change, negative = activation is -59.5% (inactive).
The corresponding values for `Cc1ccc(C(=O)N2CCOCC2)cc1Cl` are 0.984 and 1.65% (inactive).
The corresponding values for `CCOC(=O)c1ccc(NC(=O)NC2CC3CCC(C2)N3Cc2nnnn2C(C)(C)C)cc1` (configuration not stated) are 1.46 and -45.8% (inactive).
Consider `CC(C)=CCC/C(C)=C/CNC(=O)C[C@H]1C[C@H](C(=O)N(C(C)C)C(C)C)[C@@]2(C)c3[nH]c4cc(-c5ccco5)ccc4c3CCN2C1=O`, for which the activation factor is 1.39 and the activity change, negative = activation is -39.4% (inactive).
As for `Cc1ccc(NC(=O)NCC2CCN(Cc3cccc(Cl)c3)CC2)c(Cl)c1`, the activation factor is 2.2 and the activity change, negative = activation was -120% (active).
For `O=C(NCCSCc1ccco1)Nc1cc(Cl)cc(Cl)c1`, in that order: 1.27 and -27.2% (inactive).
As to `Cc1ccc(NC(=O)N/C=C/c2ccccc2)cc1`, the activation factor was found to be 1.56 and the activity change, negative = activation was -55.5% (inactive).
Turning to `CCOc1ccc(-c2cc(CCCC(=O)NCCc3ccccc3)no2)cc1`, the activation factor is 1.07 and the activity change, negative = activation was -6.9% (inactive).
For the compound `CCc1cc(Cn2nc(-c3ccccc3)cc2C(=O)NCc2ccccc2OC)on1`, the activation factor is 1.99 and the activity change, negative = activation is -99.1% (active).
Take `OC(c1cccc(OCc2ccccc2)c1)c1nnc(-c2ccccc2)o1` (configuration not stated): the activation factor is 1.03 and the activity change, negative = activation was -3.4% (inactive).
Consider `CCCCC(=O)Nc1ccc(NC(=O)c2cccnc2)cn1`, for which the activation factor was determined as 1.06 and the activity change, negative = activation is -5.55% (inactive).
Regarding `CCOC(=O)CN1C(=O)/C(=C2\SC(=S)N(NC(=O)c3cccnc3)C2=O)c2ccccc21`, the activation factor is 0.472 and the activity change, negative = activation is 52.8% (inactive).
Turning to `O=C(Nc1cccc(C(F)(F)F)c1)NC1CCCCC1`, the activation factor came to 2.1 and the activity change, negative = activation was -110% (active).

The record behind these values is PubChem BioAssay AID434970 (Sanford-Burnham Center for Chemical Genomics, 2010).
